Laboratory results: PubChem BioAssay (NCI)
Values joined by “and” are separate entries in the source; they are usually repeats but may differ in a detail not shown here. Equal values may be shown once. Compounds without any hit were thinned out: in the full panel of roughly 83,000, 20% have a hit.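 Step 1: grow cells in 96-well plates. Step 2: add test compound at a single concentration. Step 3: incubate 48 h. Step 4: record percent growth.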 Active and inactive are the calls of the source.

The compounds below were run on HCT-15 colon (assay: NCI-60 one-dose screen, 48 h (100 = growth as untreated, 0 = no growth, -100 = all killed)). Details: 0.01 µM.
Description: Growth inhibition of the HCT-15 human tumor cell line is measured as a screen for anti-cancer activity. Cells are grown in 96 well plates and exposed to the test compound for 48 hours. Compounds are tested at a single concentration, which is 10^-5 M for most compounds. The reported endpoint is percent growth (GI% or GIPRCNT), where numbers from 0 - 100% represent growth inhibition, and numbers from -100% - 0 represent cell death. For example, a value of 40 represents 60% growth inhibition. A value of 0 means no net growth occurred over the course of the experiment. A value of -40 indicates 40% of cells at the beginning of the experiment died by the end of the experiment. A value of -100 means all cells are dead at the end of the experiment.
NCI-60 Human Tumor Cell Lines Screen was performed using the standard one-dose NCI protocol, which is described in more detail at https://dtp.cancer.gov/discovery_development/nci-60/default.htm.
Compounds with GIPRCNT values below 10 were considered active. Activity score was based on GIPRCNT using the following formula: […]
Score is 0 for GIPRCNT values of 100 or above, 50 for GIPRCNT values of 0, and 100 for GIPRCNT values of -100.
For `CC(=O)O[C@H]1C(=O)[C@@]2(C)[C@H]([C@H](OC(=O)c3ccccc3)[C@]3(O)C[C@H](OC(=O)[C@H](O)[C@@H](NC(=O)c4ccccc4)c4ccccc4)C(C)=C1C3(C)C)[C@]1(OC(C)=O)CO[C@@H]1C[C@@H]2O`, the growth was 87.3% (inactive).

Same assay, conditions: 2.5 µM
`CC(=O)O[C@H]1C(=O)[C@@]2(C)[C@H]([C@H](OC(=O)c3ccccc3)[C@]3(O)C[C@H](OC(=O)[C@H](O)[C@@H](NC(=O)c4ccccc4)c4ccccc4)C(C)=C1C3(C)C)[C@]1(OC(C)=O)CO[C@@H]1C[C@@H]2O` was tested, and the growth was 13.2% (inactive).

Same assay, conditions: 5 µM
For `CC(=O)O[C@H]1C(=O)[C@@]2(C)[C@H]([C@H](OC(=O)c3ccccc3)[C@]3(O)C[C@H](OC(=O)[C@H](O)[C@@H](NC(=O)c4ccccc4)c4ccccc4)C(C)=C1C3(C)C)[C@]1(OC(C)=O)CO[C@@H]1C[C@@H]2O`, the growth was 12.4% (inactive).

Same assay, conditions: 10 µM
`CC1CCC2(C(=O)O)CCC3(C)C(=CCC4C5(C)CC(O)C(O)C(C)(CO)C5C(O)CC43C)C2C1C` (stereo not given) was tested, and the growth was 112% (inactive).
With `CN(CC(=O)O)c1ccc(/C=C/c2ccnc3ccccc23)cc1` the growth was 84.5% (inactive).
In the case of `O=c1[nH]cc(/C=N\Nc2ccccc2)c(=O)[nH]1`, the growth is reported as 41.1% (inactive).
With `CN(C)CCNc1cccc2sc3ccc(O)cc3c(=O)c12` the growth was 26.9% (inactive).
With `O=C1c2ccccc2CCC1(Br)Br` the growth was -57% (active).
For `CCC(C)(c1ccc(O)c(C)c1)c1ccc(O)c(C)c1`, the growth was 99.1% (inactive).
`O=C(CNS(=O)(=O)Cc1ccccc1)NNc1ccccc1` was tested, and the growth was 27.8% (inactive).
`O=C1C(Cl)=C(Cl)C(Cl)(Cl)C(Cl)C1(Cl)Cl` (stereo not given) was tested, and the growth was 91.3% (inactive).
`Cc1cc(C)c(N2C(=O)CC(Sc3ccccc3N)C2=O)c(C)c1` (stereo not given) was tested, and the growth was 58% (inactive).
`CCOC(=O)[C@]1(Br)CC[C@@]1(Br)C(=O)OCC` was tested, and the growth was 89.2% (inactive).
In the case of `N#CC(=C1C=CC(=NO)C=C1)c1ccccc1`, the growth is reported as 9.7% (active).
In the case of `O=C(NC(=S)Nc1ccccn1)c1ccccc1`, the growth is reported as 100% (inactive).
In the case of `COc1ccc2oc(-c3ccc(Cl)cc3)c(N3CCN(C)CC3)c2c1`, the growth is reported as 28.9% (inactive).
In the case of `S=P(N1CC1)(N1CC1)N1CC1`, the growth is reported as 106% (inactive) and 84.9% (inactive).
In the case of `Cn1ncc2cc3c(Nc4ccc(Cl)cc4)cccc3nc21`, the growth is reported as 88.1% (inactive).
`CCC(=O)Oc1ccc(/C=N/NC(N)=S)nc1` was tested, and the growth was 65% (inactive).
With `O=Nc1ccc(Nc2ccccc2)cc1` the growth was 81.2% (inactive).
With `Cc1cc(Cl)ccc1NC(=O)/C(Cl)=C1/Sc2ccccc2NC1=O` the growth was 88.2% (inactive).
With `Cc1cc(N=C2C=CC(=[N+](C)C)C=C2)c(N)cc1N` the growth was 109% (inactive).
With `O=C(O)c1ccccc1.[Ag]` the growth was 110% (inactive).
`N#C/C(=C/N1C(=O)/C(=C/c2ccc([N+](=O)[O-])cc2)SC1=S)c1nc2ccccc2s1` was tested, and the growth was 95.6% (inactive).
For `CC(=O)O[C@H]1C(=O)[C@@]2(C)[C@H]([C@H](OC(=O)c3ccccc3)[C@]3(O)C[C@H](OC(=O)[C@H](O)[C@@H](NC(=O)c4ccccc4)c4ccccc4)C(C)=C1C3(C)C)[C@]1(OC(C)=O)CO[C@@H]1C[C@@H]2O`, the growth was -26.2% (active) and 11.5% (inactive).
With `O=S(=O)(c1cc(Cl)ccc1O)c1cc(Cl)ccc1O` the growth was 94.2% (inactive).
With `CC[C@@]1(OC(=O)CN(C)C)C(=O)OCc2c1cc1n(c2=O)Cc2cc3c(N)cccc3nc2-1` the growth was 6.43% (active).
With `COc1cccc(C(c2cc3c(cc2O)OCO3)N2CCOCC2)c1OC` (stereo not given) the growth was 97.4% (inactive).
`Cc1c(-c2ccccc2)[nH]c2ccccc12` was tested, and the growth was 106% (inactive).
`COc1ccc2c(c1)[nH]c1c(/C=C/c3ccccc3)nccc12` was tested, and the growth was 43.9% (inactive).
With `O=[N+]([O-])c1cc(S(=O)(=O)Nc2ccccc2)ccc1Cl` the growth was 96.5% (inactive).
With `NCc1c(O)ccc2ccccc12` the growth was 98.2% (inactive).
For `O=C1c2cccc3cc([N+](=O)[O-])cc(c23)C(=O)N1CCN1CCCC1`, the growth was -7.27% (active).
With `Nc1nc(N)c2cc(Sc3ccc4ccccc4c3)ccc2n1` the growth was 22.6% (inactive).
In the case of `Cc1cc(O)c2c(c1O)C(=O)C13C(=C2O)C(=O)C2C(O)C1C1C(O)C3C(=O)C3=C(O)c4c(O)cc(C)c(O)c4C(=O)C321` (stereo not given), the growth is reported as 16.4% (inactive).
With `CN(C)c1ccc(/C=C/c2ccnc3ccccc23)cc1N` the growth was 59.5% (inactive).
In the case of `COc1cc(N)ccc1Nc1c2ccccc2nc2ccccc12`, the growth is reported as -10.1% (active).
`O=C1C=CC(=O)N1c1ccc(N2C(=O)C=CC2=O)cc1` was tested, and the growth was 91.4% (inactive).
In the case of `COc1ccc(C(C#N)=C2C=CC(=NO)C=C2)cc1`, the growth is reported as 91.5% (inactive).

Same assay, conditions: 100 µM
With `S=P(N1CC1)(N1CC1)N1CC1` the growth was 57.5% (inactive).
